In PubChem BioAssay (NCATS):
“And” between values parts separate entries of the source, which are not always exact repeats. Identical values can stand only once. Results filed as inconclusive are left out. A call without a number means that no potency is given here. The source made the active and inactive calls. Calls come from the whole dose curve; as a rule, active = well fitted curve in the direction sought with a large enough effect; inconclusive = small, poorly fitted or top-dose-only effect, or another doubt; inactive = no such curve, though single readings can be large; an effect the other way counts as inactive or inconclusive.

Assays:
[1] = P-glycoprotein substrates identified in KB-3-1 adenocarcinoma cell line, qHTS therapeutic library screen (AID 1346986); conditions: KB-3-1 parental cells viability, CellTiter-Glo, 72 h; series mostly up to 44.5 µM; note: nearly all actives have a fitted effect of over 60% in size;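 note: potency is for cytotoxicity meaning loss of cell viability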
How it was run: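 Cells seeded 500/well in DMEM/10% FCS; compounds pinned in dose-response; 72 h incubation; CellTiter-Glo added, 5 min, luminescence. KB-8-5-11 run ±tariquidar to test reversal of P-gp resistance.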

[2] = P-glycoprotein substrates identified in KB-8-5-11 adenocarcinoma cell line, qHTS therapeutic library screen (AID 1346987); conditions: KB-8-5-11 (P-gp overexpressing) viability, CellTiter-Glo, 72 h; series mostly up to 44.5 µM; note: nearly all actives have a fitted effect of over 65% in size
How it was run: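 KB-8-5-11, a colchicine-selected P-gp-overexpressing KB-3-1 subline, was grown without colchicine for the assay. Cells were seeded at 500 cells/well, dosed in concentration-response and incubated 72 h at 37 degree C, 5% CO2. Viability was read by CellTiter-Glo luminescence.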
Potency is the fitted concentration of half-maximal effect.

Compound	Potency [1]	Potency [2]	outcome [1]	outcome [2]
O=C1OCc2cc3cccc(O[C@@H]4O[C@H](CO)[C@@H](O)[C@H](O)[C@H]4O)c3c(O)c21	inactive	inactive		
C[C@@H]1O[C@@H](O[C@H]2[C@H](O[C@H]3CC[C@@]4(C)C(CC[C@]5(C)C4CC=C4[C@@H]6CC(C)(C)CC[C@]6(C(=O)O[C@@H]6OC[C@H](O)[C@H](O)[C@H]6O[C@@H]6O[C@@H](C)[C@H](O[C@@H]7O[C@H](CO)[C@@H](O)[C@H](O)[C@H]7O)[C@H](O)[C@H]6O)[C@H](O)C[C@]45C)C3(C)C)O[C@H](CO)[C@@H](O[C@@H]3OC[C@@H](O)[C@H](O)[C@H]3O)[C@@H]2O)[C@H](O)[C@H](O)[C@H]1O (some centres not stated)			inactive [at 9.29 µM]	inactive [at 9.29 µM]
C[C@@H]1C[C@H]2O[C@@H]2/C=C\C=C\C(=O)Cc2c(Cl)c(O)cc(O)c2C(=O)O1	2.86 µM (active)	438 nM (active) and 5.7 µM (active)		
CC(C)c1ccc(CO)cc1O[C@@H]1O[C@H](CO)[C@@H](O)[C@H](O)[C@H]1O	inactive	inactive		
C=C1[C@H](OC(C)=O)[C@H]2[C@@H](OC(C)=O)[C@](C)(OC(C)=O)C[C@]2(OC(C)=O)C(=O)[C@H](C)/C=C/C(C)(C)C(=O)[C@H](OC(=O)C(C)CC)[C@H]1OC(C)=O (some centres not stated)	inactive	inactive		
C[C@@H]1O[C@@H](O[C@H]2[C@H](O[C@H]3[C@H](O[C@H]4CC[C@@]5(C)C(CC[C@]6(C)C5CC=C5[C@@H]7CC(C)(C)CC[C@]7(C(=O)O[C@@H]7O[C@H](CO)[C@@H](O[C@@H]8O[C@@H](C)[C@H](O)[C@@H](O)[C@H]8O)[C@H](O)[C@H]7O)CC[C@]56C)C4(C)C)OC[C@H](O)[C@@H]3O)O[C@H](CO)[C@@H](O)[C@@H]2O)[C@H](O)[C@H](O)[C@H]1O (some centres not stated)			inactive [at 9.29 µM]	inactive [at 9.29 µM]
